This is a sample that favours compounds with a hit; in the whole collection about 4% have one here.
697 NFkB inh: inhibitors of the PMA/ionomycin-induced NF-kB reporter in 697 B cells; 697 B-cell NF-kB luciferase reporter, 16 h; inhibition, % at 4 µM; 330,000 compounds, 0.33% hits; AID 435022; in the data active = inhibition above about 35%
Beta cell apopt: blocks beta cell apoptosis | 300,000 compounds, 0.8% hits | INS-1E cytokine-induced death, ATP luminescence, 48 h; percent of positive-control rescue, neutral wells zero | protection from apoptosis, % (no concentration beside the values);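 active = Every replicate reaches about 75%, or at least half do and their mean reaches it too, limit read from the data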;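 also: higher means more ATP so stronger rescue from cytokine killing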
Mdm2 MdmX PPI: human Mdm2/MdmX binding inhibition. SaOS-2 split-luciferase Mdm2/MdmX complementation, luminescence. inhibition, % at 8 µM. 330,000 compounds, 3% hits. AID 485346;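 active = inhibition of at least 50% at 8 µM in the primary screen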
Gli-Sufu antag: blocks Gli-Sufu signaling in a luciferase reporter; Sufu-KO-LIGHT fibroblasts, Gli luciferase reporter luminescence; inhibition, % at 5 µM; 340,000 compounds, 0.74% hits;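 active = inhibition above about 55%, limit read from the data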
Jurkat NFkB inh: inhibitors of the PMA/ionomycin-induced NF-kB reporter in Jurkat cells; PMA/ionomycin-induced NF-kB luciferase reporter, luminescence; inhibition, % at 4 µM; 330,000 compounds, 0.53% hits; AID 435003; in the data active = inhibition above about 50%
Mdm2-MdmX conf: confirmation of human Mdm2/MdmX interaction inhibitors; AID 489028; inhibition, % at 8 µM; 10,000 compounds, 55% hits; shares compounds with Mdm2 MdmX PPI; Mdm2-MdmX binding, luminescent assay; in the data active = inhibition above about 40%
FLuc counter: full-length luciferase inhibition in Mdm2/MdmX counter-screen; shares compounds with Mdm2 MdmX PPI; SaOS-2 full-length luciferase counterscreen, luminescence; inhibition, % at 8 µM; 6,200 compounds, 77% hits; AID 504607;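 active = mean inhibition at 8 µM reaching about 37%, which flags the compound as non-specific, limit read from the data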;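 also: p53-null SaOS-2 cells with luciferase driven by a doxycycline-inducible promoter; compound on cells about two nights before reading with doxycycline added after day one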
Of the large screens only hits and unclear results are named; the others gave an inactive call (follow-up assays come after a bar, where shown).

COC(=O)c1c(-c2ccc(OC)cc2)sc2ccc(N3CCOCC3)cc12	Mdm2 MdmX PPI 56.9 | Mdm2-MdmX conf inactive
CCCCCCCN1CCC(=O)N([C@H](CO)CC(C)C)CC1	none
C=CCOc1c(Cl)cc(C(=S)N2CCCC2)cc1OCC	Mdm2 MdmX PPI 57.9 (no result: Beta cell apopt) | Mdm2-MdmX conf inactive
Cc1ccc(-c2cc(C(=O)N/N=C/c3c[nH]c4ccccc34)n[nH]2)o1	none
O=C(Nc1ccccc1SCC1CSc2nc3ccccc3c(=O)n21)c1cccc(Cl)c1 (centres undefined)	Mdm2 MdmX PPI 77 | Mdm2-MdmX conf 55 | FLuc counter 43
CCOC(=O)c1c(-c2ccccc2)oc2ccc(O)c(CN3CCN(C)CC3)c12	Mdm2 MdmX PPI 51 | Mdm2-MdmX conf 45 | FLuc counter 59
O=C(Nc1ccc(NS(=O)(=O)c2ccccc2)cc1)c1ccc(Cl)cc1	none
COC(=O)c1cc(O)cc(OC)c1C(=O)c1c(O)cc(C)cc1O	none (no result: Beta cell apopt)
CCOc1cc(NC(=O)c2ccco2)c(OCC)cc1NC(=O)COc1ccccc1C	Mdm2 MdmX PPI 99 | Mdm2-MdmX conf inactive | FLuc counter inactive
Cc1cc2c(cc1C)CSC(c1c(O)ccc3ccccc13)SC2	Mdm2 MdmX PPI 75 | Mdm2-MdmX conf inactive | FLuc counter 57
COc1ccc(C(C(=O)NC2CCCC2)N(C(=O)c2snc(-c3ccc(F)cc3)c2N)c2cccc(F)c2)cc1 (centres undefined)	Mdm2 MdmX PPI 62 | Mdm2-MdmX conf inactive
C=CCOc1ccc(C(=O)/C=C2/C(=O)Nc3ccccc32)cc1	Mdm2 MdmX PPI 52.1 | Mdm2-MdmX conf inactive
COCC(=O)Nc1cc(Cl)ccc1C	none
Cc1ccc(-c2nn(C(C)(C)C)c3ncnc(NS(=O)(=O)c4ccc([N+](=O)[O-])cc4)c23)cc1	none
CCc1nnc(NC(=O)c2nc(S(=O)(=O)Cc3cccc(C)c3)ncc2Cl)s1	Mdm2 MdmX PPI 100 | Mdm2-MdmX conf 99 | FLuc counter 51
CCCN(CCC)S(=O)(=O)c1ccc(C(=O)Nc2nnc(-c3cccc(OC)c3)o2)cc1	none
Cc1[nH]nc2nc(SCC(=O)NCCC3=CCCCC3)n(-c3ccc(Br)cc3)c(=N)c12	Beta cell apopt 93, Mdm2 MdmX PPI 91 | Mdm2-MdmX conf 47 | FLuc counter inactive
Cc1onc(-c2c(Cl)cccc2Cl)c1C(=O)N/N=C(\N)COc1ccc(Cl)cc1	Beta cell apopt 91, Mdm2 MdmX PPI 72 | Mdm2-MdmX conf 82 | FLuc counter 40
COc1ccc(-c2[nH]ncc2-c2ccc(Cl)cc2)c(O)c1	none
COc1ccc(-c2oc(NC(=O)CSc3nncn3C)c(C#N)c2-c2ccc(OC)cc2)cc1	Mdm2 MdmX PPI 62.6 | Mdm2-MdmX conf 54.2 | FLuc counter 69.7
O=C(CCl)N1CCN(S(=O)(=O)Cc2ccccc2)CC1	Mdm2 MdmX PPI 71 | Mdm2-MdmX conf inactive
Cc1ccc(O)c(C(=O)c2cnc3c(c2)CN(CCC(C)C)C(=O)N3)c1	Mdm2 MdmX PPI 54 | Mdm2-MdmX conf inactive
CCOC(=O)c1ccc(NC(=O)N2CCc3ccccc3C2)cc1	none
CCN1CCN(c2ccc(S(=O)(=O)N3CCOCC3)cc2NC(=O)/C=C/c2ccc([N+](=O)[O-])cc2)CC1	Mdm2 MdmX PPI 100 | Mdm2-MdmX conf 48 | FLuc counter 64
O=C(Nc1nnc(CCN2CCCCC2)s1)c1ccccc1Cl	none
COc1cccc(C2C3=C(CCCC3=O)NC3=C2C(=O)c2ccccc23)c1 (centres undefined)	none (no result: Gli-Sufu antag)
O=C(CNC(=O)c1ccccc1Br)NCC(c1ccco1)N1CCCCC1 (centres undefined)	none (no result: 697 NFkB inh, Beta cell apopt, Mdm2 MdmX PPI, Jurkat NFkB inh)
O=c1[nH]nc(Sc2ncnc3sccc23)n1CCc1ccccc1	Mdm2 MdmX PPI 85 | Mdm2-MdmX conf 43 | FLuc counter inactive
COc1cc(/C=N/NC(=O)/C(=C/c2ccccc2)CCO)ccc1O	none
CCC(c1nnc(SCC(=O)NCC2CCCO2)n1Cc1ccccc1)N(C)C (centres undefined)	none
COc1cccc(NC(=O)CSc2ccc(-c3sc(C)nc3C)nn2)c1	none
COCC1CCN(C(=O)c2cc(COc3cccc4cnccc34)on2)CC1	none
Clc1ccc(Cn2ncc3c(NCc4ccco4)ncnc32)c(Cl)c1	Mdm2 MdmX PPI 74 | Mdm2-MdmX conf 66 | FLuc counter inactive
O=C1C2C3C=CC(C3=C(c3ccccc3)c3ccccc3)C2C(=O)N1Cc1ccccc1 (centres undefined)	Mdm2 MdmX PPI 79 | Mdm2-MdmX conf inactive
CCN1C(=O)[C@@H]2[C@@H](c3ccc(-c4ccc(Cl)c(Cl)c4)cc3)N3CCCC[C@@]3(C(=O)OC)[C@@H]2C1=O	none
Cn1c(C(=O)NCCN2CCCCCC2)cc2c(=O)n(C)c3ccccc3c21	none
C(=N\Nc1nc2ccccc2[nH]1)/c1cccc2cccnc12	Mdm2 MdmX PPI 65, Gli-Sufu antag 67 (no result: Beta cell apopt) | Mdm2-MdmX conf 66 | FLuc counter 45
O=C(c1ccc2nc[nH]c2c1)N1CCc2ccccc2C1	none
O=[N+]([O-])c1cc(C(F)(F)F)cc([N+](=O)[O-])c1NCCNC(=S)Nc1ccc(Cl)c(Cl)c1	Mdm2 MdmX PPI 90 (no result: Beta cell apopt) | Mdm2-MdmX conf 46 | FLuc counter 55
O=C(CCS(=O)(=O)c1ccccc1)NNC(=O)COc1ccc(F)cc1	none
COc1ccc(C(=O)c2sc(Nc3ccccc3)nc2C)cc1	none (no result: Beta cell apopt)
Cc1cc(C)c2nc(Cl)c(CN(Cc3ccco3)C(=O)Nc3ccccc3C)cc2c1	Mdm2 MdmX PPI 63 | Mdm2-MdmX conf 53 | FLuc counter 98
O=c1c2ccccc2nc2sc(Nc3cccc(Cl)c3)nn12	Mdm2 MdmX PPI 73 | Mdm2-MdmX conf inactive
O=C(CCSc1nc2ccccc2s1)N/N=C/c1c(O)ccc2ccccc12	Beta cell apopt 85, Mdm2 MdmX PPI 82 | Mdm2-MdmX conf 82 | FLuc counter inactive
Cn1c(N)c(C(=O)CSc2ncn[nH]2)c(=O)n(C)c1=O	none
c1cnc(N2CCN(c3nc4ccccc4n4cnnc34)CC2)nc1	none
S=C(Nc1cc(Cl)cc(Cl)c1)N1CCN(c2ccccn2)CC1	none
O=C(O)CSc1nnc(-c2ccc3c(c2)OCO3)o1	none
Cc1c(C#N)c(N)nc2c3c(sc12)NC(=O)CC3c1ccc(Cl)cc1 (centres undefined)	Mdm2 MdmX PPI 92 | Mdm2-MdmX conf inactive
